High-throughput results (PubChem)
Marburg entry inh = Marburg virus entry inhibition. 300,000 compounds, 1.8% hits. AID 540276. Marburg virus pseudotyped entry inhibition, cell reporter. Potency, µM (top dose mostly 37.8 µM), without a hit: at the highest dose activity change, negative = inhibition, hits mostly inhibitors; calls by dose curve; tested in HEK293 cells; also: potency is read from the fitted curve at half-maximal effect
Lassa entry inh = Lassa virus entry inhibition. Lassa virus pseudotype entry inhibition, cell reporter. Potency, µM (series often up to 37.9 µM), for the others: at the highest dose activity change, negative = inhibition, actives largely listed as inhibitors. 300,000 compounds, 1.2% hits; calls by dose curve; tested in HEK293 cells; also: potency is read from the fitted curve at half-maximal effect; nearly all actives have a fitted effect of over 50% in size
Pf growth 48h = P. falciparum growth inhibition at 48 hours (one generation). AID 504832. 310,000 compounds, 5.9% hits. P. falciparum luciferase growth in erythrocytes, 48 h. Potency, µM (top dose mostly 28.7 µM), for inactives: at the top dose activity change, negative = inhibition, hits mostly inhibitors; also: potency is read from the fitted curve at half-maximal effect
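Cell-based growth assay: transgenic P. falciparum expressing firefly luciferase, cultured in red cells within RPMI 1640 containing 0.5% w/v Albumax, 24 mM bicarbonate and gentamycin. A drop in luciferase activity indicates inhibition.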
Pf growth 96h = P. falciparum growth inhibition at 96 hours | 320,000 compounds, 6.9% hits | P. falciparum luciferase reporter growth, 96 h | Potency, µM (highest dose often 28.7 µM), for the others: top-dose activity change, negative = inhibition, actives largely listed as inhibitors | AID 504834; also: potency is read from the fitted curve at half-maximal effect
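Delayed-death screen, second-generation endpoint: infected erythrocytes, 2% hematocrit, 0.05% parasitemia final; 96 hours at 37 C, 5% CO2; luciferase detection reagent; luminescence decrease equals reduced growth.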
HCMV inh = inhibitors of human cytomegalovirus. HFF cells, HCMV-luciferase reporter, 72 h; stronger effect = lower value. activity change, negative = inhibition, % at 57.5 µM. 410,000 compounds, 4.5% hits; in the data active = activity change below about -60%; inconclusive = no clear call, values can overlap the other calls; inactive = above about -39%
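Human foreskin fibroblasts infected with luciferase-reporter HCMV at MOI 1 PFU/cell, compounds at two doses. Luciferase measured 72 h post infection; normalized to buffer-only basal and Salinomycin (10uM) controls.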
HCV inhibitor = HCV inhibition; Huh7.5.1 HCVcc-Cre infection, luciferase reporter, 44 h; 340,000 compounds, 3.4% hits; Potency, µM (series often up to 41.8 µM), for inactives: at the highest dose activity change, negative = inhibition, actives largely listed as inhibitors; AID 651820; also: potency is read from the fitted curve at half-maximal effect
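Infectious HCV cell culture screen: compound-treated cells (1,000/well, pre-plated 4 h) are infected with HCVcc-Cre at roughly 0.5 moi and grown 44 h. Infection is quantified by luciferase signal after 15 min substrate incubation at room temperature.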
Starred values were filed as active, the others as inactive; i = inactive; ? = inconclusive; · = not tested or not shown; [ ] = remark or other dose. An excerpt weighted towards active compounds, which were near 14% of everything screened. Unless noted, calls follow the shape of the dose curve; as a rule, active = well fitted inhibition curve with a large enough effect; inconclusive = small, poorly fitted or top-dose-only effect, or another doubt; inactive = no such curve, though single readings can be large or run the other way. % is scaled to controls: 0 for no effect and ±100 for the full control effect.

SMILES | Marburg entry inh | Lassa entry inh | Pf growth 48h | Pf growth 96h | HCMV inh | HCV inhibitor
CCN(C(=O)C(NS(=O)(=O)c1ccc(Br)s1)c1ccccc1)c1ccc(C)c(C)c1 (stereo not drawn) | ? | ? | · | · | -64.4* | ·
COc1c(C)cc(Br)cc1C(=O)Nc1cccc(NC(=O)c2ccco2)c1 | ? | ? | ? | · | -15.1 | 6.31µM*
Cc1ccc(-n2nc3c(SCCN4CCOCC4)nnc(C)c3c2C)cc1 | ? | 10.8% | -1.0% | ? | ? | ?
CC(C)COc1ccc(C(=O)Nc2scc(-c3ccc(Br)cc3)c2C(=O)OC(C)C)cc1 | · | -12.1%[46.1 µM] | · | · | 27.1 | ·
COc1ccc(NC(=O)c2csnn2)cc1 | ? | -0.3%[46.1 µM] | · | · | 60.7 | ·
Cc1cc(C(=O)c2ccccc2)c(NC(=O)CCl)s1 | 1µM* | -16.5% | ? | -15.1% | 53.1 | ?
Cc1cccc(CN2CCCC(C(=O)c3ccc(C(F)(F)F)cc3)C2)n1 (stereo not drawn) | ? | 6.6%[46.1 µM] | 2.33µM* | 11.7µM* | -29.7 | ?
CCCCCOc1ccc(C(=O)CCN2CCOCC2)cc1 | ? | -6.3% | ? | 2.33µM* | -17.0 | 1.0%
O=C(Nc1nc(-c2ccccn2)cs1)C1CC1 | 3.9% | ? | ? | ? | -11.5 | -3.4%
Cc1ccc(S[C@@H](CCN2CC[C@H](C)CCC2=O)c2ccccc2)cc1 | · | · | ? | 9.28µM* | ? | ?
C=CCn1c(COc2ccccc2F)nnc1SCC(=O)c1c[nH]c2ccccc12 | 12.6µM* | ? | -23.6% | ? | -33.5 | ?
CCCCNC(=O)c1cccc(NC(=O)c2nsc3ccccc23)c1 | · | -6.6%[46.1 µM] | · | · | 64.9 | ·
O=C(CSc1ccc2ccccc2n1)N/N=C/c1ccccc1O | · | · | ? | 18.1% | -99.6* | ?
CCn1c2c(c(=O)n3ncc(C(=O)Nc4ccc(F)cc4Cl)c13)CN(Cc1ccc(OC)cc1)CC2 | · | -20.8%[46.1 µM] | · | · | -20.0 | ·
Cc1ccc(C(=O)Nc2ncccc2C)o1 | 19.4% | -0.9% | · | · | -26.7 | 14.8%
CCOC(=O)c1ccc(N2C(=O)c3n[nH]c(C)c3C2c2ccccn2)cc1 (stereo not drawn) | · | · | · | 2.1% | -5.5 | 12.9%
Cc1ccc(CN2C(=O)C(CC(C)C)Nc3ncnc(N4CCN(c5ccccn5)CC4)c32)cc1 (stereo not drawn) | · | · | 9.28µM* | ? | -2.6 | ?
COc1ccccc1OCCCCN1CCN(c2ccccc2OC)CC1 | -17.5% | 8.3% | · | ? | -14.8 | ?
CCc1ccc(NC(=O)CC2C(=O)N(c3cccc(C)c3)C(=O)N2Cc2cccs2)cc1 (stereo not drawn) | · | -10.2%[46.1 µM] | · | · | ? | ·
CCOC(=O)[C@]12CCCC=C1N(Cc1ccccc1)C(=O)[C@H](CC(=O)NCCCOC)C2 | · | · | · | · | -8.6 | ·
COc1cccc(C2C3=C(N=c4s/c(=C\c5cccc(O)c5)c(=O)n42)c2ccccc2CC3)c1OC (stereo not drawn) | -23.1% | ? | 2.33µM* | ? | -95.5* | ?
COc1ccccc1NC(=O)CSCC(=O)N1c2ccccc2CCc2ccccc21 | ? | -13.6% | ? | 5.86µM* | -27.7 | 25.1µM*
COc1cc(NC(=O)c2cc(-c3ccccc3Cl)on2)cc(OC)c1OC | ? | -18.9% | 0.0% | 11.7µM* | -20.6 | 1.12µM*
Cc1ccc(Nc2cc(C)nc(-c3ccccc3O)n2)cc1 | ? | 7.7% | · | 113.7% | 25.9 | ?
CCOC1=C2[C@@H](CN(S(=O)(=O)c3ccc(C)cc3)[C@H]2c2cccc3ccccc23)[C@H]2C(=O)N(C)C(=O)[C@H]2C1 | · | · | · | · | -11.0 | ·
SMILES | Marburg entry inh | Lassa entry inh | Pf growth 48h | Pf growth 96h | HCMV inh | HCV inhibitor
OCCOCCn1c(C(CO)Nc2nc(-c3cccc(Br)c3)cs2)nc2ccccc21 (stereo not drawn) | · | · | · | · | 17.5 | 10.1%
C[C@H](NC(=O)c1ccco1)C(=O)Nc1nc(-c2ccccn2)cs1 | -7.4% | -12.4%[46.1 µM] | · | · | -24.6 | -12.9%
COc1ccccc1C(=O)NNC1=C(C(=O)C(F)(F)F)CCC1 | ? | ? | -0.9% | 2.5% | -99.8* | ?
NC1(C#Cc2ccc3oc(=O)c(-n4cc(-c5ccsc5)nn4)cc3c2)CCCCC1 | · | · | 17.1% | -1.6% | -72.5* | ?
Cc1ccc(S(=O)(=O)NC(=O)C2(C)CCN2C(=O)C2CCCCC2)cc1 (stereo not drawn) | · | · | · | · | 8.2 | ·
COc1ccccc1C1C2=C(N=c3s/c(=C/c4cccc(OCC(=O)O)c4)c(=O)n31)c1ccccc1CC2 (stereo not drawn) | 1.2% | 12.8% | 10.4µM* | ? | ? | ?
C=CCn1c(COc2ccccc2F)nnc1SCC(=O)Nc1cc2oc3ccccc3c2cc1OC | ? | ? | 0.4% | 1.5%[5.75 µM] | -14.6 | 7.08µM*
CNC(=O)CC1C(=O)N(c2ccc(Cl)cc2)C(=S)N1CCc1ccc(OC)c(OC)c1 (stereo not drawn) | ? | ? | 11.7µM* | -4.7% | -35.6 | -18.6%
Cc1cccc(OCC(=O)Nc2ccccc2C(=O)OCc2cc(=O)n3ccsc3n2)c1 | · | 14.9%[46.1 µM] | · | · | 48.3 | ·
O=C(Nc1ccccc1)C1(c2ccccc2)CC1(Cl)Cl (stereo not drawn) | -1.0% | 15.2% | 3.7µM* | 1.65µM* | 0.1 | -14.2%
Cc1cc2c(cc1C)NC(=O)C(C)CN2 (stereo not drawn) | · | · | · | · | 107.6 | ·
Cc1ccc(-n2nnc3c(=O)n(CC(=O)N4CCCC4)cnc32)cc1 | ? | -1.2% | 19.3% | 49.9% | ? | 19.9%
COc1ccc(S[C@@H](CCN2CC[C@H](C)CCC2=O)c2ccccc2)cc1 | · | · | 8.28µM* | ? | -8.5 | ?
COc1ccc(S(=O)(=O)N2CCCCCC2)cc1C(=O)N1CCN(c2ccccc2O)CC1 | ? | -18.2% | 2.33µM* | 4.65µM* | 9.3 | -9.6%
O=C(/C=C/c1ccccc1)C1C(=O)c2ccccc2C1=O | 8.6% | 6.5% | 8.1% | 3.7% | -9.3 | ?
CCC(=O)N1CCc2cc(S(=O)(=O)NCCC(=O)Nc3cc(C)ccc3OC)ccc21 | 4.1%[46.1 µM] | 13.4%[46.1 µM] | · | · | 2.6 | ·
CC(C)(C)C(=O)N1c2ccccc2CCc2ccccc21 | -1.2% | 0.7% | 2.0% | ? | -31.1 | -7.7%
CCc1ccc2c(CN3CC=C(c4ccccc4)CC3)cc(=O)oc2c1 | -7.7% | 11.0% | ? | ? | -34.8 | -7.3%
COc1ccc(CNC(=O)C[C@@H]2C[C@H]3c4cc(NC(=O)NC5CCCC5)ccc4O[C@H]3[C@H](CO)O2)cc1 | · | · | · | · | 26.5 | ·
COc1ccc(/C=C2\SC(=O)N(CC(=O)NNC(=O)c3ccccc3O)C2=O)cc1 | 10.5% | -1.0% | 30.2% | 3.29µM* | 5.5 | -1.8%
CCCOC(=O)Cn1c(=O)c2cc3c(=O)n(CC(=O)OCCC)c(=O)c3cc2c1=O | 10.4% | -0.8% | -8.1% | 4.1%[5.75 µM] | -72.5* | 10.4%
O=C(Nc1ccccc1)N1CCCN(Cc2ccccc2F)C1 | ? | 0.1% | 31.5% | · | -37.8 | ?
